# G9a inh = G9a (human) methyltransferase inhibition; Q96KQ7; G9a H3K9 monomethylation, AlphaScreen, 2 h; Potency, µM (series often up to 102 µM), most hits filed as inhibitors; hit rate 8.8% among 350,000; AID 504332; also: nearly all actives have a fitted effect of over 75% in size
#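 Step 1: enzyme (final 20 nM) with compound, 15 min RT. Step 2: substrate peptide 500 nM and SAM 20 uM, 2 h RT. Step 3: anti-H3K9me1 antibody and AlphaScreen beads, 10 min, then plate read.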
# L3MBTL1 inh = inhibitors of human L3MBTL1. AlphaScreen L3MBTL1–H3K9me1 peptide binding. AID 485360. hit rate 0.66% among 230,000. Potency, µM (series often up to 57.1 µM), most hits filed as inhibitors. Q9Y468; also: nearly all actives have a fitted effect of over 60% in size
#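 First, the protein-peptide complex forms for 30 min at room temperature (L3MBTL1 50 nM, biotinylated H3K9me1 peptide 75 nM). Next, compounds are pin-transferred and incubated 30 min. Finally, AlphaScreen beads are added and read after 30 min.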
# JMJD2A Tudor = JMJD2A Tudor domain (human) inhibition. O75164. AlphaScreen JMJD2A-Tudor / H3K4me3 peptide binding. Potency, µM (top dose mostly 114 µM), most hits filed as inhibitors. hit rate 4.4% among 390,000; also: nearly all actives have a fitted effect of over 50% in size
# HP1b chromo inh = blocks HP1-beta chromodomain binding to methylated histone tails; AlphaScreen HP1-beta / biotin-H3K9me3 peptide binding; P83916; hit rate 0.56% among 390,000; AID 540317; Potency, µM (highest dose often 114 µM), hits mostly inhibitors; also: nearly all actives have a fitted effect of over 70% in size
#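 Compound inhibition of the preformed complex between 50 nM HP1-beta and 50 nM biotinylated H3K9me3 peptide was read by AlphaScreen. Buffer was PBS pH 7.4 with 0.01% Tween-20. Incubations ran 30 min at room temperature, with 10 ug/mL donor/acceptor beads.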
# BAZ2B block = blocks human BAZ2B | Q9UIF8 | AlphaScreen BAZ2B-H3K14Ac peptide displacement | Potency, µM (top dose mostly 114 µM), hits mostly inhibitors | hit rate 4.4% among 360,000 | AID 504333; also: nearly all actives have a fitted effect of over 60% in size
#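 Multi-concentration screen (max 110 uM) measuring displacement of acetylated histone H3 peptide from BAZ2B by AlphaScreen, using 50 nM protein, 50 nM peptide and 10 ug/mL streptavidin donor plus Ni-chelate acceptor beads.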
# A number is an active result; – = inactive; ? = inconclusive; · = not tested or not shown; [ ] = dose if it differs, or a comment. Rows were chosen to be rich in hits. Some 11% of all compounds tested hit in one or more screens of this group. Calls follow the shape of the dose curve; as a rule, active = well fitted inhibition curve with a large enough effect; inconclusive = small, poorly fitted or top-dose-only effect; inactive = no such curve, though single readings can be large or run the other way.
SMILES,G9a inh,L3MBTL1 inh,JMJD2A Tudor,HP1b chromo inh,BAZ2B block
Cc1ccc(CN2CCN(Cc3cnn(-c4ccc(F)cc4)c3)CC2CCO)o1 (centres undefined),–[12.7 µM],–,–,–,–
CC1Cc2ccccc2N1Cc1nc2cc(C(F)(F)F)ccc2c(=O)[nH]1 (centres undefined),?,–,?,–,?
Cc1ccc(Nc2c(-c3ccc(N4CCOCC4)cc3)nc3ccc(Cl)cn23)cc1,–,·,–,–,·
CCOC(=O)Cn1c2ccc(F)cc2c2nc(C)sc21,–,·,–,–,–
O=C(Nc1nc(-c2ccccc2)cs1)c1cccs1,–,–,–,–,–
COc1ccc(CCNC(=O)CCn2c(=O)c3ccccc3n(Cc3c(C)cc(C)cc3C)c2=O)cc1OC,?,·,–,–,–
c1c2c(cc3sc(N4CCCCC4)nc13)OCO2,10µM,–,–,–,?
COc1ccc(-c2cnnn2-c2ccc(NC(=O)/C=C/c3ccc(OC)c(OC)c3)cc2)cc1,50.1µM,–,–,?,–
Cc1cc(C)c(C)c(OCCCN(C)C)c1,?,–,20µM,?,–
COCCCNc1nc(NCc2ccccc2OC)c2cnn(C)c2n1,–,·,–,–,–
C=CCn1c(CCC(O)CCCCC)n[nH]c1=S (centres undefined),7.08µM,–,17.8µM,–,–
O=C1COc2ccc(C(=O)COC(=O)c3ccccc3[N+](=O)[O-])cc2N1,?,–,–,–,–
COc1ccccc1/C=C/CN1CCOCC1,?,–,3.16µM,–,?
CC(=O)c1cccc(NC(=O)CN2C(=O)c3cccnc3Sc3ccccc32)c1,–,·,–,–,–
Cc1cc(Cl)c(OCCCn2cncn2)c(Br)c1,–[12.7 µM],–,–,–,–
COc1cccc(C(=O)Nc2ccc(-c3nc4ccccc4s3)cc2Cl)c1,–,·,–,–,–
CC12CCC(=O)N1C(C(=O)Nc1nc3c(F)cc(F)cc3s1)CS2 (centres undefined),45µM,·,–,–,–
N#Cc1cc(NC(=O)c2ccc(F)cc2)c(=O)n2c1[nH]c1ccccc12,3.5µM,–,·,·,–
COc1ccc(-c2noc(CC(=O)Nc3ccc(F)cc3F)n2)cc1,–,·,–,–,–
Cc1c(C(=O)O)cnc2c([N+](=O)[O-])cnn12,56µM,?,8.9µM,–,–
COC(=O)c1c(-c2ccc(Cl)cc2)noc1N1CCN(c2cccc(OC)c2)CC1,–,·,–,–,–
NCCCN(Cc1ccccc1)c1ccc(Br)cn1,·,·,–,–,·
CN(C)CCNC(=O)CN1C(=O)COc2ccc(S(=O)(=O)N3CCCC3)cc21,–,·,–,–,–
Cc1ccc(C2=CSC3=NNC4(CCCCC4)NN23)cc1,?,–,45µM,–,?
COc1cccc(C(=O)NCCS(=O)(=O)NCc2cccs2)c1,35.5µM,–,–,–,–
SMILES,G9a inh,L3MBTL1 inh,JMJD2A Tudor,HP1b chromo inh,BAZ2B block
CCCn1c2ccccc2c2cnn(CC(=O)Nc3ccccc3OC)c(=O)c21,–,·,–,–,–
Cc1cccc(C)c1NC(=O)CSc1nc(-c2cccs2)cc(C(F)(F)F)n1,–,·,–,–,–
C[C@H](NC(=O)[C@@H]1Cc2ccccc2CN1C(=O)OC(C)(C)C)C(=O)NC1CCCCC1,–,·,–,–,–
Cc1cc(C)n(C(=O)CNC(=O)c2ccco2)n1,70.8µM,–,–,–,–
COc1ccc(Br)cc1/C=N/N1CCN(Cc2ccccc2Cl)CC1,–[0.501 µM],–[2.29 µM],40µM,–,?
COc1ccc(N2CCN(C(=O)CN(c3ccccc3)S(=O)(=O)c3ccc(OC)cc3)CC2)cc1,10µM,·,56.2µM,?,?
CCN(CC)CCn1c2c(c(SCC(=O)Nc3cccc4ccccc34)nc1=O)CCCC2,13µM,–,–,–,–
COc1ccc(Nc2nc(-c3ccccc3O)nc3ccccc23)cc1,–[2.33 µM],·,–,–,–
Nc1scc2c(C(=O)O)nn(-c3ccccc3)c(=O)c12,–[0.501 µM],–,79µM,–,?
O=C(CSc1nnc(-c2ccncc2)s1)Nc1ccc(Cl)c(C(=O)O)c1,50µM,·,–,–,?
COc1ccc(N2CCN(CCC3Oc4cc([N+](=O)[O-])ccc4NC3=O)CC2)cc1 (centres undefined),18µM,–,?,?,28µM
